Values joined by “and” are separate entries in the source; they are usually repeats but may differ in a detail not shown here. Equal entries are not always repeated. The source holds several records for some structures; these can differ, active in one and inactive in another. Active and inactive are the calls of the source. The calls were made as follows: active = hit-call score of the fitted dose curve at least 0.9, where 1 is the maximum; inactive = score below 0.9.
How the values were obtained:
[1] = read-out: TIMP metallopeptidase inhibitor 1 (TIMP1), TIMP1 (gene 7076); assay: BSK_MyoF_TIMP1: BioMAP Diversity Plus: MyoF Assay for TIMP metallopeptidase inhibitor 1 (TIMP1) Biomarker Activity (AID 2284269); details: primary human lung fibroblasts
Procedure, shortened: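 Primary human lung fibroblasts, MyoF multiplex system; chemical exposure 24 h; TIMP-1 by ELISA; positive fitting direction vs DMSO control.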

[2] = read-out: Matrix Metallopeptidase 1 (MMP1), MMP1 (gene 4312); assay: BSK_BF4T_MMP1: BioMAP Diversity Plus: BF4T Assay for Matrix Metallopeptidase 1 (MMP1) Biomarker Activity (AID 2284270); details: primary human bronchial epithelial cells with fibroblasts
Procedure, shortened: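 Co-culture of human bronchial epithelial cells and dermal fibroblasts; MMP-1 levels measured by ELISA 24 hours after chemical dosing, relative to DMSO. Cytotoxicity checked in parallel cultures by SRB total-protein staining.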

[3] = read-out: Matrix Metallopeptidase 3 (MMP3), MMP3 (gene 4314); assay: BSK_BF4T_MMP3: BioMAP Diversity Plus: BF4T Assay for Matrix Metallopeptidase 3 (MMP3) Biomarker Activity (AID 2284271); details: primary human bronchial epithelial cells with fibroblasts
Procedure, shortened: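 Co-culture of human bronchial epithelial cells and dermal fibroblasts dosed 24 h; MMP-3 measured by ELISA, positive-direction fit versus DMSO. Cytotoxicity tracked by SRB total-protein staining (560 nm) in parallel cultures.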

[4] = read-out: Tissue plasminogen activator (tPA), PLAT (gene 5327); assay: BSK_BF4T_tPA: BioMAP Diversity Plus: BF4T Assay for Tissue plasminogen activator (tPA) Biomarker Activity (AID 2284272); details: primary human bronchial epithelial cells with fibroblasts
Procedure, shortened: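 tPA level quantified by ELISA at 24 h post-treatment in bronchial epithelial/dermal fibroblast co-cultures, gain of signal scored against DMSO baseline. Parallel cultures stained with 0.1% SRB (560 nm) to flag overt cytotoxicity.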

[5] = read-out: Plasminogen Activator Inhibitor-1 (PAI1), SERPINE1 (gene 5054); assay: BSK_BF4T_PAI1: BioMAP Diversity Plus: BF4T Assay for Plasminogen Activator Inhibitor-1 (PAI1) Biomarker Activity (AID 2284273); details: primary human bronchial epithelial cells with fibroblasts
Procedure, shortened: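 Co-culture of human bronchial epithelial cells and dermal fibroblasts exposed to compound for 24 h. PAI-1 measured by ELISA; activity fitted in positive direction versus DMSO. Parallel SRB staining assessed overt cytotoxicity.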

[6] = BSK_BF4T_SRB: Viability Assessment in the BioMAP Diversity Plus: BF4T Assay (AID 2284274); details: primary human bronchial epithelial cells with fibroblasts
Procedure, shortened: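 Co-culture of human bronchial epithelial cells and dermal fibroblasts (BioMAP BF4T) exposed 24 h. Total protein by sulforhodamine B staining (0.1% SRB after 10% TCA fixation, 560 nm) in parallel cultures; fitted vs DMSO.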

[7] = read-out: urokinase Plasminogen Activator (uPA), PLAU (gene 5328); assay: BSK_BF4T_uPA: BioMAP Diversity Plus: BF4T Assay for urokinase Plasminogen Activator (uPA) Biomarker Activity (AID 2284275); details: primary human bronchial epithelial cells with fibroblasts
Procedure, shortened: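 Co-culture of human bronchial epithelial cells and dermal fibroblasts; uPA quantified by ELISA 24 hours after dosing, fitted relative to DMSO. Parallel SRB total-protein staining assessed overt cytotoxicity.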

[8] = read-out: Matrix Metallopeptidase 9 (MMP9), MMP9 (gene 4318); assay: BSK_BF4T_MMP9: BioMAP Diversity Plus: BF4T Assay for Matrix Metallopeptidase 9 (MMP9) Biomarker Activity (AID 2284276); details: primary human bronchial epithelial cells with fibroblasts
Procedure, shortened: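 Co-culture of human bronchial epithelial cells and dermal fibroblasts dosed for 24 h; MMP-9 quantified by ELISA and fitted upward versus DMSO. Cytotoxicity monitored in parallel cultures by SRB total-protein staining at the biomarker time point.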

[9] = read-out: Interleukin-8 (IL8), CXCL8 (gene 3576); assay: BSK_IMphg_IL8: BioMAP Diversity Plus: IMphg Assay for Interleukin-8 (IL8) Biomarker Activity (AID 2284277); details: primary human endothelial cells with macrophages
Procedure, shortened: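 Co-culture of human venular endothelial cells and macrophages exposed to chemicals for 24 h; IL-8 quantified by ELISA and compared against the DMSO baseline, with SRB total-protein staining in parallel cultures for cytotoxicity.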

[10] = read-out: Intercellular Adhesion Molecule 1 (ICAM1), ICAM1 (gene 3383); assay: BSK_BE3C_ICAM1: BioMAP Diversity Plus: BE3C Assay for Intercellular Adhesion Molecule 1 (ICAM1) Biomarker Activity (AID 2284278); details: primary human bronchial epithelial cells;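 also: cell-surface ICAM-1 protein level quantified by ELISA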
Procedure, shortened: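 Primary human bronchial epithelial cells were exposed to compound for 24 h, after which cell-surface ICAM-1 was quantified by ELISA. Activity was fitted in the gain-of-signal direction against DMSO as negative control and baseline.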

[11] = read-out: Interleukin-8 (IL8), CXCL8 (gene 3576); assay: BSK_BE3C_IL8: BioMAP Diversity Plus: BE3C Assay for Interleukin-8 (IL8) Biomarker Activity (AID 2284280); details: primary human bronchial epithelial cells
Procedure, shortened: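 IL-8 signal gain, normalised to DMSO vehicle, was scored after a 24 h chemical exposure of primary human bronchial epithelial cells, with detection by ELISA.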

[12] = read-out: Epidermal growth factor receptor (EGFR), EGFR (gene 1956); assay: BSK_BE3C_EGFR: BioMAP Diversity Plus: BE3C Assay for Epidermal growth factor receptor (EGFR) Biomarker Activity (AID 2284281); details: primary human bronchial epithelial cells
Procedure, shortened: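 Compound is added to human bronchial epithelial cells, cells incubate 24 h, then EGFR is detected by ELISA. Values reflect positive-direction fitting relative to DMSO.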

[13] = read-out: Matrix Metallopeptidase 9 (MMP9), MMP9 (gene 4318); assay: BSK_BE3C_MMP9: BioMAP Diversity Plus: BE3C Assay for Matrix Metallopeptidase 9 (MMP9) Biomarker Activity (AID 2284283); details: primary human bronchial epithelial cells
Procedure, shortened: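 Human primary bronchial epithelial cells exposed 24 h to compound. MMP9 quantified by ELISA. SRB total-protein staining of parallel cultures assesses cytotoxicity. Positive-direction fit relative to DMSO.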

[14] = read-out: Plasminogen activator inhibitor-1 (PAI1), SERPINE1 (gene 5054); assay: BSK_CASM3C_PAI1: BioMAP Diversity Plus: CASM3C Assay for Plasminogen activator inhibitor-1 (PAI1) Biomarker Activity (AID 2284284); details: primary human coronary artery smooth muscle cells;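 also: PAI-1 protein level measured by ELISA 24 h after dosing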
[15] = read-out: Monocyte Chemoattractant Protein-1 (MCP1), CCL2 (gene 6347); assay: BSK_hDFCGF_MCP1: BioMAP Diversity Plus: hDFCGF Assay for Monocyte Chemoattractant Protein-1 (MCP1) Biomarker Activity (AID 2284285); details: primary human foreskin fibroblasts
Procedure, shortened: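 Human foreskin fibroblasts (hDFCGF system) were exposed to compound and secreted MCP-1 was measured by ELISA after 24 hours. Activity was fitted relative to DMSO. Cytotoxicity was checked by SRB total-protein staining in parallel cultures.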

[16] = read-out: Vascular cell adhesion molecule 1 (VCAM1), VCAM1 (gene 7412); assay: BSK_IMphg_VCAM1: BioMAP Diversity Plus: IMphg Assay for Vascular cell adhesion molecule 1 (VCAM1) Biomarker Activity (AID 2284286); details: primary human endothelial cells with macrophages
Procedure, shortened: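 Human venular endothelial cells co-cultured with macrophages; VCAM-1 quantified by ELISA 24 h after dosing, fitted in the positive direction against DMSO. Cytotoxicity was checked in parallel cultures by SRB total-protein staining (0.1% SRB after 10% TCA fixation, 560 nm).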

[17] = read-out: Intercellular Adhesion Molecule 1 (ICAM1), ICAM1 (gene 3383); assay: BSK_hDFCGF_ICAM1: BioMAP Diversity Plus: hDFCGF Assay for Intercellular Adhesion Molecule 1 (ICAM1) Biomarker Activity (AID 2284287); details: primary human foreskin fibroblasts
Procedure, shortened: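 Primary human foreskin fibroblasts (hDFCGF system) dosed with chemical; ICAM-1 quantified by ELISA at 24 h relative to DMSO. Parallel SRB total-protein staining to assess overt cytotoxicity.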

CD40, CD40 (gene 958) = assay: BSK_IMphg_CD40: BioMAP Diversity Plus: IMphg Assay for CD40 Biomarker Activity (AID 2284288); details: primary human endothelial cells with macrophages
Procedure, shortened: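 Venular endothelial cells co-cultured with macrophages (human primary), CD40 measured by ELISA 24 h after dosing. Positive-direction fit vs DMSO baseline; cytotoxicity tracked by SRB total-protein staining in parallel cultures.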

Measured: AC50

CCN(CC)c1ccc(C=O)cc1
inactive: [1]

O=C(Cl)C(F)(F)C(F)(F)C(F)(F)C(F)(F)C(F)(F)C(F)(F)C(F)(F)F
inactive: [1] | [2] | [3] | [4] | [5] | [6] | [7] | [8] | [10] | [11] | [12] | [13] | [14] | [15] | [16] | [17] | CD40, CD40 (gene 958)
active: [2] 19.9 µM | [7] 21.6 µM | [8] 18.7 µM | [9] 30 µM and 36.9 µM | [11] 15.9 µM

NCC(F)(F)C(F)(F)C(F)(F)C(F)(F)C(F)(F)C(F)(F)F
inactive: [1] | [2] | [3] | [4] | [5] | [6] | [7] | [8] | [9] | [10] | [11] | [12] | [13] | [14] | [15] | [16] | [17]
active: [8] 0.778 µM

CC(C)CCCC(C)CCO (stereo not drawn)
inactive: [1]

O=C=Nc1cccc2c(N=C=O)cccc12
inactive: [1]

Reference: PubChem BioAssay (EPA / NIEHS)
